Rows were chosen to be rich in hits. Some 18% of all compounds tested hit in one or more screens of this group.
KAT2A inh – blocks human GCN5L2 histone acetyltransferase; Q92830; GCN5L2 HAT assay, ThioGlo1 CoA-SH fluorescence; 390,000 compounds, 0.21% hits; AID 504327; Potency, µM (titrated, usually from 58.9 µM), inactives show at the highest dose activity change, negative = inhibition, hits mostly inhibitors
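ThioGlo1-coupled HAT assay: 20nM GCN5L2, 70uM acetyl-CoA, 75uM H3(1-25) peptide, pH 7.5. Fluorescence read at 340/540nm at start and after 20 min at room temperature.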
DT40 TDP1 no CPT – qHTS for Inhibitors of human tyrosyl-DNA phosphodiesterase 1 (TDP1): qHTS in cells in absence of CPT | DT40 Tdp1-/- hTDP1 cells, no CPT, ATP luminescence, 48 h | Potency, µM (highest dose often 46.2 µM), inactives show at the top dose activity change, negative = growth inhibition, hits mostly inhibitors | 420,000 compounds, 15% hits | AID 686978, 2013; also: nearly all actives have a fitted effect of over 55% in size
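No-CPT arm: Tdp1-/-;hTDP1 DT40 cells (400/well) plus compounds, incubated ≥48 hr at 37 °C. Readout CellTiter-Glo luminescence.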
TDP1 cell CPT – growth inhibition of DT40 Tdp1-/-;hTDP1 cells with camptothecin (screen for TDP1 inhibitors); 420,000 compounds, 12% hits; Potency, µM (top dose mostly 46.2 µM), for inactives: top-dose activity change, negative = growth inhibition, hits mostly inhibitors; chicken DT40 Tdp1-/-;hTDP1 cells + 20 nM CPT, ATP luminescence, 48 h; also: nearly all actives have a fitted effect of over 55% in size
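Cell growth measured by CellTiter-Glo luminescence after a minimum 48 h, 37 C compound exposure with 20 nM CPT in Tdp1-knockout DT40 cells stably expressing hTDP1, seeded 400/well; qHTS titration format.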
VDR inhibitor – blocks the human vitamin D receptor. P11473. VDR-SRC2-3 peptide fluorescence polarization, 2 h. Potency, µM, for the others: max response, negative = inhibition, actives largely listed as inhibitors. 400,000 compounds, 0.93% hits
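FP read-out; VDR + SRC2-3 coactivator peptide; 23 nl compound by pintool; 2 h RT incubation; reagents held at 4 deg C, protected from light.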
PLK1 PBD block – inhibitors of human PLK1 polo-box domain binding | AID 720504 | Plk1 PBD binding of FITC phosphopeptide, fluorescence polarization | 360,000 compounds, 2.8% hits | P53350 | Potency, µM, without a hit: max response, negative = inhibition, hits mostly inhibitors; also: series mostly up to about 57 µM; nearly all actives have a fitted effect of over 65% in size
TDP1 block – blocks human tyrosyl-DNA phosphodiesterase 1; AID 485290; Potency, µM (titrated, usually from 130 µM), for inactives: top-dose activity change, negative = inhibition, usual class: inhibitors; recombinant TDP1, AlphaScreen DNA substrate cleavage; 350,000 compounds, 0.28% hits; also: nearly all actives have a fitted effect of over 40% in size
Target sequence (Q9NUW8 whole entry, looked up): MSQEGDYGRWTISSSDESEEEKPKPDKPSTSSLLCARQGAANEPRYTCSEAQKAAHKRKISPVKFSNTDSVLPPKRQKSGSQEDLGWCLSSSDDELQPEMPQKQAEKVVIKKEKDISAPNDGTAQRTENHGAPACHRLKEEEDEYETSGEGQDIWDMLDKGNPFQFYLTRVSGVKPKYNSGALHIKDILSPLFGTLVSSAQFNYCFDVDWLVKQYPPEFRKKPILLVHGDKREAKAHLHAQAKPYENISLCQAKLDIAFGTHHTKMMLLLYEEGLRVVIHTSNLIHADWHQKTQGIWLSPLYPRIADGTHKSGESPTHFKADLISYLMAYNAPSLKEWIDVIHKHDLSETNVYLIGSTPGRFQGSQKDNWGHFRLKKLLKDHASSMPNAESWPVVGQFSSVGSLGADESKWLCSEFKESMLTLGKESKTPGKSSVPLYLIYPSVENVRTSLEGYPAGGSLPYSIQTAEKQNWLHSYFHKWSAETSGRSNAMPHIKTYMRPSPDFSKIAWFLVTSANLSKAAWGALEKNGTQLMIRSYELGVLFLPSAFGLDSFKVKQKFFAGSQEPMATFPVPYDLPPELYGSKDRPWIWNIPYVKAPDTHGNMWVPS
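Enzyme-compound mixtures sat 15 min at room temperature, followed by a 5 min reaction with 15 nM final substrate and 10 min with AlphaScreen beads. Recombinant human Tdp1 was used at 1 nM final.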
Numbers without * were called inactive; u = inconclusive; x = no result shown; ! = not active in a repeat; [ ] = remark or other dose. Calls follow the shape of the dose curve; as a rule, active = well fitted curve in the direction sought with a large enough effect; inconclusive = small, poorly fitted or top-dose-only effect, or another doubt; inactive = no such curve, though single readings can be large; an effect the other way counts as inactive or inconclusive. % is scaled to controls: 0 for no effect and ±100 for the full control effect; potency is read from the fitted curve at half-maximal effect.

SMILES	KAT2A inh	DT40 TDP1 no CPT	TDP1 cell CPT	VDR inhibitor	PLK1 PBD block	TDP1 block
CO[C@H]1COC(=O)[C@H](C)COC(=O)[C@H](C)NC(=O)C/C=C\[C@H]1C	x	x	x	x	x	4%[21 µM]
Cc1ccc(-n2c(SCC(=O)Nc3cccc(S(N)(=O)=O)c3)nc3ccccc32)cc1	-10%	u	18µM*	6%	-8%	8%
N#CC1=C(N)N(c2ccccc2)C(c2ccccc2)C1(C#N)C#N (stereo unspecified)	-4%	15µM*	16µM*	-3%	-22%	-6%
CC(=O)N(CC(O)CO)c1c(I)c(C(=O)NCCO)c(I)c(C(=O)NCC(O)CO)c1I (stereo unspecified)	x	4%	-7%	x	x	x
COc1ccc(N2Cc3ccc(OC)c(OC)c3C2=O)cc1	-16%	-7%	-4%	23%	-20%	x
CCCC(NC(=O)C(C)NC(=O)CO/N=C1\C=C2CCC3C4CCC(C(C)=O)[C@@]4(C)CCC3[C@@]2(C)CC1)C(=O)O (stereo partly specified)	-4%	1%	3%	11%	-6%	x
CCN(CC1CCCN(CCc2cccc(F)c2)C1)C(=O)c1ccoc1C (stereo unspecified)	x	-26%	-23%	x	-10%	x
O=C(C1CCC(Cn2c(=O)c3sccc3n(Cc3cccc(F)c3)c2=O)CC1)N1CCOCC1 (stereo unspecified)	-4%	16µM*	u	1%	x	8%
O=C(CN1C(=O)c2ccccc2S1(=O)=O)N1CCN(c2cccc(Cl)c2)CC1	x	-26%	-22%	7%	-11%	x
Cc1ccc(-c2nc3c(Cl)cc(C(F)(F)F)cn3c2Cc2cccc(F)c2)cc1	x	u	u	x	0%	x
COc1ccc(CNc2nc3nc4c(c(=O)n3[nH]2)CCC4)cc1	1%	-22%	0%	10%	-11%	3%
Cc1cc(NC(=O)c2ccc3c(c2)OCCO3)ccc1NC(=O)c1cc2ccccc2o1	1%	4.6µM*	5.8µM*	-13%	-8%	1%
O=C(COc1ccc(Br)cc1)N/N=C1/SCC(=O)N1Cc1ccco1	6%	u	u	u	24µM*	-8%
CCn1cc2nc(SCc3cc(C)ccc3C)n(Cc3ccc(C)cc3)c(=O)c2n1	-3%	-73%	16µM*	7%	x	3%
COc1ccc([C@H]2CC(=O)C=C(c3cc(OC)ccc3OC)C2)cc1	-15%	15µM*	13µM*	-14%	-11%	2%
CCC(c1nnnn1C1CCCC1)N1CCN(C/C=C/c2ccccc2)CC1 (stereo unspecified)	x	u	u	x	-2%	x
CC(C)(C)Cc1c(-c2ccc(C#N)cc2)nc2c(Cl)cc(C(F)(F)F)cn12	x	u	18µM*	x	-23%	x
CCCc1nc2cc(C)c(Br)c(C)n2c1Cc1ccc(OC)cc1C	x	u	u	x	-5%	x
CCOc1cc(/C=C2\N=C(SC)SC2=O)cc([N+](=O)[O-])c1OC(C)=O	-18%	u	18µM*	-8%	u	8%
Cc1cc(C)n(-c2nc3ccccc3nc2N2CCN(S(=O)(=O)c3ccc4ccccc4c3)CC2)n1	-4%[0.501 µM]	14µM*	u	-5%	-2%	2%
COC(=O)c1ccc(-c2c(-c3ccccc3)ncc3cc(F)ccc23)cc1	-18%	26µM*	13µM*	-18%	-26%	-10%
Cc1ccc(NC(=O)Cn2c(=O)oc3ccccc32)cc1	2%	-12%	22%	-10%	-14%	-1%
O=C(N/N=C/c1ccc(O)cc1O)c1ccc(CN2C(=O)c3cccc4cccc2c34)cc1	-16%	3.7µM*	4.6µM*	5%	-1%	6%
Cc1ccc(-c2csc(N(CCO)CCCn3c(C(F)(F)F)nc4ccccc43)n2)cc1	7%	u	21µM*	-3%	-10%	x
COC(=O)N1C(=O)[C@@](c2ccccc2)(C2CCCCC2)N1C(=O)OC	-3%	18µM*	u	u	u	x
SMILES	KAT2A inh	DT40 TDP1 no CPT	TDP1 cell CPT	VDR inhibitor	PLK1 PBD block	TDP1 block
Nc1ncc(S(=O)(=O)NCc2cccc(Cl)c2)cn1	0%	-21%	-23%	25%	x	3%
Cc1cc(C)n(-c2ccc(C(=O)Nc3ccc(C)c(S(=O)(=O)N(C)C)c3)cc2)n1	-9%	u	u	7%	-2%	6%
O=C(O)c1cc([N+](=O)[O-])cc([N+](=O)[O-])c1N1CCN(c2cccc(C(F)(F)F)c2)CC1	-16%	-2%	9%	-6%	4%	x
COc1ccc2[nH]cc(CCNc3ncnc4ccc(-c5cccc(C#N)c5)cc34)c2c1	-7%	u	21µM*	-1%	x	x
O=C(Nc1ccc(Cl)c(C(F)(F)F)c1)C(Cc1ccccc1)NS(=O)(=O)c1cccc2nsnc12 (stereo unspecified)	-4%	u	u	-8%	x	-5%
CCN(CC)S(=O)(=O)c1ccc2c(c1)c(=O)c(C(=O)NCc1ccc3c(c1)OCO3)cn2C	2%	x	x	x	x	0%
O=c1c(S(=O)(=O)c2ccccc2)cn(Cc2ccccc2)c2cc(N3CCCC3)c(F)cc12	-2%	0%	-5%	8%	x	4%
Cn1c2ccccc2c(=O)c2c(=O)n(-c3ccc(F)cc3)c(C3CCCCC3)nc21	x	31%	u	5%	-5%	x
CN(C)c1oc(/C=C/c2cccs2)nc1S(=O)(=O)c1ccccc1	-1%	-17%	-8%	-19%	u	4%
COCCNC(=O)C(c1ccc(Cl)cc1)N(CCOC)C(=O)CCC(=O)Nc1nccs1 (stereo unspecified)	-3%	u	-10%	-16%	-18%	7%
CS(=O)(=O)N1CCc2cc(C(=O)N3CCN(c4cccc(Cl)c4)CC3)ccc21	-22%	18µM*!	16µM*	1%	-1%	3%

Screening data: PubChem BioAssay, National Center for Advancing Translational Sciences (NCATS)
